PfHsp40 rescue = compounds rescuing yeast from Plasmodium falciparum HSP40 toxicity; growth rescue, % at 12.5 µM; AID 504582; 0.68% of 340,000 active; S. cerevisiae expressing PfHsp40, growth rescue, ATP luminescence; in the data active = growth rescue above about 28%, passing the limit was not always enough;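 note: yeast W303a lacking pdr1 and pdr3 grown in galactose medium; growth measured after three days at 30 °C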
PrP UTR inh = inhibition of PrP 5' UTR reporter expression | cell-based PrP 5' UTR mRNA reporter, plate reader | inhibition, % (concentration not given with the values) | AID 488862 | 0.35% of 340,000 active; in the data active = inhibition above about 52%
FadD28 binding = M. tuberculosis FadD28 bisubstrate binding inhibition; inhibition, % at 12.5 µM; 0.22% of 360,000 active; AID 588549; FadD28 bisubstrate probe binding, fluorescence polarization; in the data active = inhibition above about 8.5%, passing the limit was not always enough
BioA inh = BioA (M. tuberculosis) enzyme inhibition. 0.096% of 360,000 active. AID 602481. purified M. tuberculosis BioA enzyme, plate reader. inhibition, % at 9.99 µM; in the data active = inhibition above about 40%
TcdB GH inh = blocks C. difficile toxin B glycohydrolase activity | P18177 | TcdB glycohydrolase enzymatic assay, plate reader | inhibition, % at 9.99 µM | 0.24% of 350,000 active; in the data active = inhibition above about 10%
PrP 5UTR single = prion 5' UTR mRNA inhibition, cherry-pick retest. 48% of 1,100 active. cell-based prion protein 5' UTR reporter, plate reader. AID 504592. inhibition, % at 2.5 µM. shares compounds with PrP UTR inh; in the data active = inhibition above about 54%
A number is an active result; i = inactive; ? = inconclusive; nt = not tested or not shown. Hits are enriched below; roughly 1.1% of the tested compounds scored in any of these assays.

SMILES	PfHsp40 rescue	PrP UTR inh	FadD28 binding	BioA inh	TcdB GH inh	PrP 5UTR single
Nc1ncnc2c(C3OC(CO)C(O)C3O)scc12 (centres undefined)	145	58	i	nt	i	82
Oc1c(C(c2ccccn2)N2CCC(Cc3ccccc3)CC2)cc(Cl)c2cccnc12 (centres undefined)	nt	nt	nt	nt	i	nt
Cc1cccc(C(=O)N(Cc2ccco2)c2c(N)n(Cc3ccccc3)c(=O)[nH]c2=O)c1	i	89.6	i	i	i	i
CC1(C)CC[C@]2(C(=O)n3ccnc3)CC[C@]3(C)[C@H](C(=O)C=C4[C@@]5(C)C=C(C#N)C(=O)C(C)(C)[C@@H]5CC[C@]43C)[C@@H]2C1	i	94.5	i	nt	i	97.0
COCC#Cc1ccc2c(c1)O[C@@H](CN(C)C(=O)Nc1ccccc1F)[C@H](C)CN([C@@H](C)CO)S2(=O)=O	nt	nt	nt	i	i	nt
CC1(C)C(=O)N(CCN2CCC(C(=O)c3ccc(F)cc3)CC2)c2ccccc21	i	52.7	i	i	i	i
CC(=Nc1ccccc1)C1=C(O)C(Cc2ccc(O)cc2)NC1=O (centres undefined)	i	53.8	i	nt	i	89.0
C=CCN(CC=C)S(=O)(=O)c1ccc(NC(=S)NC(=O)/C=C/c2ccccc2)cc1	i	59	i	i	nt	i
Cc1nn(-c2nc3ccccc3[nH]2)c(=O)c2ccccc12	i	92.7	i	nt	i	95.1
O=C(Nc1nc(-c2ccccn2)cs1)C1CC1	i	i	i	i	i	nt
COC1C=CC=C(C)C(=O)NC2=CC(=O)C(N)=C(CC(C)CC(OC)C(O)C(C)C=C(C)C1OC(N)=O)C2=O (centres undefined)	i	76.4	i	nt	i	82.2
CCCCn1c(-c2ccccc2)nc2c(=O)n(C)c(=O)[nH]c21	i	77.8	i	i	nt	i
O=C(COc1cc(Cl)c(Cl)cc1Cl)NCCN1CCOCC1	i	55	i	i	nt	i
Cc1ccccc1-c1nn[nH]n1	i	i	i	i	nt	nt
CC(=O)Nc1cc(C)ns1	i	68.8	i	nt	i	?
Cc1cccc(/C=C2\CCC(=C3SCCCS3)C2=O)c1	i	54.8	i	nt	nt	?
CCCC(=O)Nc1ccc2c(c1)C(=O)N(C)[C@H]1CC[C@H](CC(=O)NCCCN(C)C)O[C@@H]1CO2	nt	nt	nt	i	i	nt
Cc1noc(C)c1NC(=O)N(C)C[C@@H]1Oc2c(NC(=O)Nc3ccccc3)cccc2C(=O)N([C@H](C)CO)C[C@H]1C	nt	nt	nt	i	nt	nt
OCCCNc1cc(-c2ccnc(Nc3cccc(Cl)c3)n2)ccn1	i	82.2	i	i	i	84.3
C[C@@H]1CN([C@@H](C)CO)C(=O)c2cccc(NS(=O)(=O)c3ccc(Cl)cc3)c2O[C@@H]1CN(C)CC1CC1	nt	nt	nt	i	i	nt
CCCCNC1=CC(=O)C(=O)c2ccccc21	i	i	i	nt	i	nt
COc1cccc2c1C(=O)c1c(O)c3c(c(O)c1C2=O)CC(O)(C(C)=O)CC3OC1CC(N(C)C)C(O)C(C)O1 (centres undefined)	400.8	87.6	60.2	nt	i	90.5
CCOc1ccc(CSCCNC(=S)Nc2ccc(OC)cc2)cc1	i	i	i	nt	i	nt
CNC(=O)C[C@H]1CC[C@@H]2[C@H](COC[C@H](O)CN2Cc2ccncc2)O1	nt	nt	nt	i	i	nt
Cc1ccc(-n2[nH]c(=O)c(-c3ccccn3)c2C)cc1	i	71.6	i	nt	i	68.4
SMILES	PfHsp40 rescue	PrP UTR inh	FadD28 binding	BioA inh	TcdB GH inh	PrP 5UTR single
COc1ccccc1-c1ccc2n(c1=O)C[C@@H]1[C@@H](CO)[C@H](C(=O)NCc3ccccc3F)N[C@H]21	nt	nt	nt	i	i	nt
Cc1noc(C)c1S(=O)(=O)N(C)C[C@@H]1Oc2ccc(NC(=O)CCC(F)(F)F)cc2CC(=O)N([C@H](C)CO)C[C@@H]1C	nt	nt	nt	i	i	nt
CN1CC[C@@H]2CN(S(=O)(=O)c3ccccc3)[C@H](c3ccccc3Br)C[C@@H]21	nt	nt	nt	nt	i	nt
Cc1nc2[nH]c(=S)[nH]c(=O)c2nc1C	i	i	i	i	i	nt
CCOC(=O)c1cccc(NC(=O)/C=C/c2ccc3c(c2)OCO3)c1	i	60.4	i	nt	nt	i
C[C@@H]1CN([C@H](C)CO)C(=O)c2cc(NC(=O)Nc3cccc4ccccc34)ccc2O[C@@H]1CN(C)S(=O)(=O)c1cccs1	nt	nt	nt	i	i	nt
C[C@@H]1CN([C@@H](C)CO)C(=O)c2cc(NC(=O)Nc3ccc4c(c3)OCO4)ccc2O[C@@H]1CN(C)Cc1ccc(C(F)(F)F)cc1	nt	nt	nt	i	i	nt
Cc1nn(-c2ccccc2)c(C)c1/C=N/NC(=O)c1cc(-c2ccccc2)n[nH]1	i	65.9	i	nt	nt	79.7

Compound activity from PubChem.
